According to PubChem BioAssay AID1159580 (chemical genetic matrix, 2015):
Values joined by “and” are separate entries in the source; they are usually repeats but may differ in a detail not shown here. Equal values may be shown once. In all, about 5,500 compounds went through this assay and about 2,000 (36%) were called active. Roughly 18% stayed inconclusive and do not appear here. Rule as the data show it: active = normalized growth mostly below about 0.91 (no sharp cut-off); inconclusive = no clear call, values can overlap the other calls; inactive = mostly above about 0.92. The list shows a part of the results.

Test: chemical genetic growth profiling, strain panel (AID 1159580);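 also: tested at 20 µM; growth read once vehicle control cultures reached saturation at 30 °C; 1 = growth at the plate median or of vehicle wells; lower values mean less growth of the strain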
Conditions: S. cerevisiae deletion strains, growth OD
[1] = locus YAL013W, strain DEP1, active compounds read low
[2] = locus YBR229C, strain ROT2, active compounds read low
[3] = locus YCL061C, strain MRC1, active compounds read low
[4] = locus YDL101C, strain DUN1, active compounds read low
[5] = locus YDL134C, strain PPH21, active compounds read low
[6] = locus YEL061C, strain CIN8, active compounds read low
[7] = locus YGR078C, strain PAC10, active compounds read low
[8] = locus YHR030C, strain SLT2, active compounds read low
[9] = locus YJR043C, strain POL32, active compounds read low
[10] = locus YKL190W, strain CNB1, active compounds read low
[11] = locus YLR039C, strain RIC1, active compounds read low
[12] = locus YLR262C, strain YPT6, active compounds read low
[13] = locus YMR307W, strain GAS1, active compounds read low
[14] = locus YNL153C, strain GIM3, active compounds read low
[15] = locus YNL322C, strain KRE1, active compounds read low

Measured: normalized growth

Cc1cc2c(cc1C)CSC(C)(c1ccc(F)cc1)SC2
inactive: [1] 0.994 | [2] 0.994 | [3] 0.993 | [4] 0.968 | [5] 0.997 | locus YDR150W, strain NUM1, active compounds read low 0.903 | [6] 1.02 | [7] 0.979 | [8] 0.952 | locus YHR087W, strain rtc3, active compounds read low 1.01 | [9] 0.982 | locus YJR075W, strain HOC1, active compounds read low 0.978 | [10] 0.992 | [11] 0.953 | locus YLR058C, strain SHM2 (second series), active compounds read low 1 | locus YLR085C, strain ARP6, active compounds read low 1.03 | [12] 0.961 | locus YML094W, strain GIM5, active compounds read low 1.01 | locus YMR219W, strain ESC1, active compounds read low 1.01 | locus YMR263W, strain SAP30, active compounds read low 0.947 | [13] 0.737 | [14] 0.986 | locus YNL298W, strain CLA4 (second series), active compounds read low 0.975 | [15] 1 | locus YNR030W, strain Alg12, active compounds read low 0.978 | locus YPL055C, strain LGE1, active compounds read low 1 | locus YPL241C, strain CIN2, active compounds read low 1.01 | locus YPR135W, strain CTF4, active compounds read low 0.946

COc1ccccc1OCC(O)COC(N)=O (stereo unspecified)
inactive: [1] 0.997 | locus YAL021C, strain ccr4, active compounds read low 0.991 | locus YAL026C, strain drs2, active compounds read low 0.99 | locus YAL030W, strain snc1, active compounds read low 0.996 | locus YBL061C, strain skt5, active compounds read low 0.989 | locus YBR009C, strain hhf1, active compounds read low 0.97 | locus YBR021W, strain FUR4, active compounds read low 1.02 | locus YBR023C, strain chs3, active compounds read low 0.966 | locus YBR171W, strain sec66, active compounds read low 0.981 | [2] 1 | locus YBR231C, strain swc5, active compounds read low 0.992 | locus YBR279W, strain paf1, active compounds read low 0.976 | locus YCL011C, strain gbp2, active compounds read low 0.979 | locus YCL016C, strain dcc1, active compounds read low 0.962 | locus YCL029C, strain bik1, active compounds read low 0.997 | [3] 0.973 | locus YCL069W, strain vba3, active compounds read low 0.996 | locus YCR088W, strain abp1, active compounds read low 0.985 | locus YDL005C, strain med2, active compounds read low 0.987 | locus YDL035C, strain GPR1, active compounds read low 1 | locus YDL040C, strain nat1, active compounds read low 0.992 | locus YDL074C, strain BRE1, active compounds read low 0.995 | [4] 0.997 | [5] 1.01 | locus YDL185W, strain tfp1, active compounds read low 0.957 | locus YDL192W, strain arf1, active compounds read low 0.977 | locus YDR001C, strain nth1, active compounds read low 0.991 | locus YDR069C, strain doa4, active compounds read low 0.996 | locus YDR101C, strain arx1, active compounds read low 1.04 | locus YDR137W, strain rgp1, active compounds read low 0.965 | locus YDR159W, strain sac3, active compounds read low 1.01 | locus YDR162C, strain NBP2, active compounds read low 1 | locus YDR195W, strain ref2 1.01 | locus YDR297W, strain sur2, active compounds read low 0.996 | locus YDR318W, strain mcm21, active compounds read low 0.993 | locus YDR334W, strain swr1, active compounds read low 0.978 | locus YDR335W, strain msn5, active compounds read low 0.993 | locus YDR388W, active compounds read low 1 | locus YDR392W, strain spt3, active compounds read low 0.918 | locus YDR502C, strain sam2, active compounds read low 0.997 | locus YEL003W, strain gim4, active compounds read low 1 | locus YEL037C, strain rad23, active compounds read low 0.985 | locus YEL061C, strain CIN8 (second series), active compounds read low 0.984 | [6] 0.98 | locus YER015W, strain faa2, active compounds read low 0.974 | locus YER016W, strain bim1, active compounds read low 1.02 | locus YER110C, active compounds read low 0.983 | locus YER111C, strain swi4, active compounds read low 0.981 | locus YER155C, strain BEM2 (second series), active compounds read low 1 | locus YER155C, strain BEM2, active compounds read low 0.993 | locus YER167W, strain BCK2, active compounds read low 0.99 | locus YFR010W, strain ubp6, active compounds read low 0.987 | locus YGL078C, strain dbp3, active compounds read low 0.984 | locus YGL086W, strain mad1, active compounds read low 1.02 | locus YGL167C, strain pmr1, active compounds read low 0.983 | locus YGL173C, strain kem1, active compounds read low 0.992 | locus YGL227W, strain vid30, active compounds read low 0.988 | locus YGL240W, strain doc1, active compounds read low 1.02 | locus YGL248W, strain PDE1, active compounds read low 0.999 | locus YGL253W, strain hxk2, active compounds read low 0.985 | [7] 1 | locus YGR135W, strain pre9, active compounds read low 0.961 | locus YGR229C, strain SMI1, active compounds read low 1 | locus YGR252W, strain gcn5, active compounds read low 0.988 | locus YHR013C, strain ard1, active compounds read low 0.952 | locus YHR027C, strain rpn1, active compounds read low 1 | [8] 0.996 and 1.06 | locus YHR079C, strain IRE1 (second series), active compounds read low 0.991 | locus YHR079C, strain IRE1, active compounds read low 1.05 | locus YHR094C, strain hxt1, active compounds read low 1 | locus YHR129C, strain ARP1, active compounds read low 1 | locus YHR142W, strain chs7, active compounds read low 0.965 | locus YHR200W, strain rpn10, active compounds read low 0.985 | locus YIL066C, strain RNR3, active compounds read low 1 | locus YIL073C, strain SPO22, active compounds read low 0.94 | locus YIL125W, strain kgd1, active compounds read low 0.999 | locus YIR030C, strain dcg1, active compounds read low 0.985 | locus YJL092W, strain hpr5, active compounds read low 0.984 | locus YJL095W, strain BCK1 (second series), active compounds read low 0.991 | locus YJL095W, strain BCK1, active compounds read low 0.991 and 1.03 | locus YJL115W, strain asf1, active compounds read low 0.975 | locus YJL129C, strain trk1, active compounds read low 0.972 | locus YJL134W, strain LCB3, active compounds read low 0.99 | locus YJL154C, strain vps35, active compounds read low 0.992 | locus YJL164C, strain tpk1, active compounds read low 0.97 | locus YJL166W, strain qcr8, active compounds read low 0.96 | locus YJL168C, strain set2, active compounds read low 1 | locus YJL187C, strain SWE1 (second series), active compounds read low 1 | locus YJL187C, strain SWE1, active compounds read low 0.99 | [9] 1.02 | locus YJR066W, strain TOR1, active compounds read low 0.984 | locus YKL009W, strain mrt4, active compounds read low 0.973 | locus YKL068W, active compounds read low 0.989 | locus YKL085W, strain MDH1 (second series), active compounds read low 0.982 | locus YKL085W, strain MDH1, active compounds read low 0.982 | locus YKL160W, strain elf1, active compounds read low 0.965 | [10] 0.976 | locus YKR001C, strain vps1, active compounds read low 1 | locus YKR026C, strain gcn3, active compounds read low 0.992 | locus YKR091W, strain srl3, active compounds read low 0.981 | locus YLL001W, strain dnm1, active compounds read low 0.968 | locus YLL026W, active compounds read low 0.995 | locus YLL041C, strain sdh2, active compounds read low 0.998 | locus YLR027C, strain aat2, active compounds read low 0.997 | [11] 0.941 | locus YLR058C, strain SHM2, active compounds read low 0.999 | locus YLR102C, strain apc9, active compounds read low 0.991 | locus YLR113W, strain HOG1, active compounds read low 1.02 | locus YLR221C, strain rsa3, active compounds read low 0.965 | locus YLR258W, strain gsy2, active compounds read low 0.974 | locus YLR262C, strain YPT6 (second series), active compounds read low 0.966 | [12] 0.985 | locus YLR268W, strain sec22, active compounds read low 0.99 | locus YLR320W, strain mms22, active compounds read low 0.964 | locus YLR330W, strain CHS5, active compounds read low 0.991 | locus YLR342W, strain FKS1 (second series), active compounds read low 1.01 | locus YLR342W, strain FKS1, active compounds read low 0.981 | locus YLR357W, strain rsc2, active compounds read low 0.963 | locus YLR370C, strain arc18, active compounds read low 0.987 | locus YLR371W, strain rom2, active compounds read low 1 | locus YLR384C, strain iki3, active compounds read low 0.979 | locus YLR418C, strain cdc73, active compounds read low 0.988 | locus YML016C, strain PPZ1, active compounds read low 1 | locus YML032C, strain rad52, active compounds read low 1 | locus YML120C, strain ndi1, active compounds read low 0.958 | locus YML124C, strain tub3, active compounds read low 0.988 | locus YMR058W, strain fet3, active compounds read low 0.991 | locus YMR078C, strain ctf18, active compounds read low 0.986 | locus YMR125W, strain sto1, active compounds read low 0.971 | locus YMR129W, active compounds read low 0.988 | locus YMR205C, strain PFK2, active compounds read low 0.964 | locus YMR223W, strain ubp8, active compounds read low 0.964 | locus YMR231W, strain pep5, active compounds read low 0.983 | [13] 1.02 | locus YNL067W, strain RPL9B, active compounds read low 0.986 | locus YNL071W, strain lat1, active compounds read low 0.982 | locus YNL128W, strain TEP1, active compounds read low 0.977 | [14] 1.01 | locus YNL183C, strain NPR1, active compounds read low 0.976 | locus YNL209W, strain ssb2, active compounds read low 0.984 | locus YNL233W, strain BNI4, active compounds read low 0.995 | locus YNL248C, strain rpa49, active compounds read low 0.985 | locus YNL250W, strain rad50, active compounds read low 0.967 | locus YNL271C, strain bni1, active compounds read low 0.977 | locus YNL298W, strain CLA4, active compounds read low 0.99 | locus YNL307C, strain MCK1, active compounds read low 0.999 | locus YNL322C, strain KRE1 (second series), active compounds read low 0.987 | [15] 0.997 | locus YNR049C, strain mso1, active compounds read low 0.99 | locus YNR052C, strain pop2, active compounds read low 0.992 | locus YOL006C, strain TOP1, active compounds read low 1.01 | locus YOL012C, strain htz1 0.742 | locus YOL147C, strain pex11, active compounds read low 0.987 | locus YOR001W, strain rrp6, active compounds read low 1.01 | locus YOR061W, strain CKA2, active compounds read low 1 | locus YOR069W, strain VPS5, active compounds read low 0.992 | locus YOR070C, strain gyp1, active compounds read low 0.988 | locus YOR080W, strain dia2, active compounds read low 0.987 | locus YOR083W, strain WHI5, active compounds read low 0.954 | locus YOR106W, strain vam3, active compounds read low 0.955 | locus YOR136W, strain idh2, active compounds read low 0.989 | locus YOR144C, strain elg1, active compounds read low 0.997 | locus YOR184W, strain ser1, active compounds read low 0.989 | locus YOR231W, strain MKK1, active compounds read low 1.04 | locus YOR265W, strain rbl2, active compounds read low 0.992 | locus YOR270C, strain vph1, active compounds read low 0.972 | locus YOR290C, strain snf2, active compounds read low 0.886 | locus YOR316C, strain cot1, active compounds read low 0.984 | locus YPL051W, strain arl3, active compounds read low 1.01 | locus YPL078C, strain atp4, active compounds read low 0.97 | locus YPL106C, strain sse1, active compounds read low 0.978 | locus YPL240C, strain hsp82, active compounds read low 0.996 | locus YPL256C, strain CLN2, active compounds read low 1.06 | locus YPR119W, strain clb2, active compounds read low 0.991 | locus YPR141C, strain kar3, active compounds read low 0.966 | locus YPR163C, strain tif3, active compounds read low 0.988 | locus YPR167C, strain met16, active compounds read low 0.995 | strain wtn01, active compounds read low 0.991
